Inconclusive results are not listed. Activity calls are given as the source filed them. The calls were made as follows, unless noted: active = hit-call score of the fitted dose curve at least 0.9, where 1 is the maximum; inactive = score below 0.9.
Experiments:
[1] = ACEA_ER_80hr: ACEA Biosciences xCELLigence Real-Time Cell Analysis on Estrogen Receptor Agonism for Proliferation (AID 2282667; active = hit-call score of the fitted dose curve at least 0.9, where 1 is the maximum); settings: T47D proliferation, impedance (xCELLigence), 80 h
How it was run: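 Estrogen-driven proliferation is captured as electrode impedance in T47D cells 80 h after compound addition. Test articles ran at 8 concentrations, 1:4 dilutions from 100 uM final, in two replicate plates.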

[2] = ATG_CRE_CIS: Attagene CIS-FACTORIAL HepG2 Assay for human cAMP Responsive Element (CRE) binding protein 3 (AID 2282926); settings: HepG2 CRE cis-reporter, Attagene multiplexed mRNA; actives raise or lower the signal
How it was run: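 Transfected HepG2 were treated for 24 hours, then RNA was extracted and reporter cDNA amplified with sequence-specific primers. Labelled fragments were separated by capillary electrophoresis, and the CRE signal was fitted bidirectionally with DMSO as baseline.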

[3] = biological target: CCAAT/enhancer-binding protein beta (Homo sapiens) (UniProt P17676); assay: ATG_C_EBP_CIS: Attagene CIS-FACTORIAL HepG2 Assay for human CCAAT/Enhancer Binding Protein (C/EBP) beta (AID 2282927); settings: HepG2 Attagene cis-factorial transcription factor reporter; actives raise or lower the signal
How it was run: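 RT-PCR/capillary electrophoresis fluorescence of reporter mRNA, 24 h post-dose, in HepG2 cells carrying transfected cis-promoter reporter units. Bidirectional curve fitting against DMSO baseline captures gain or loss of signal.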

[4] = ATG_CMV_CIS: Attagene CIS-FACTORIAL HepG2 Assay for human CMV (Internal Marker) (AID 2282928); settings: HepG2 CMV promoter reporter, transcription factor profiling; actives raise or lower the signal;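 also: endpoint acts as a background internal control marker rather than a target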
How it was run: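 After transient transfection of HepG2 with reporter transcription units driven by cis-regulatory promoters, cells receive test chemical for 24 h. Labeled reporter amplicons, digested with HpaI, are sized and quantified by capillary electrophoresis against DMSO.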

[5] = ATG_DR4_LXR_CIS: Attagene CIS-FACTORIAL HepG2 Assay for human Liver X Receptor (LXR), DR4 submotif (AID 2282929); settings: HepG2 Attagene DR4 cis-reporter, mRNA transcription; actives raise or lower the signal
How it was run: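 HepG2 cells transiently transfected with cis-promoter-driven multiplexed reporter units (DR4 element) were dosed for 24 h. Reporter mRNA was quantified by RT-PCR, fluorescent primer extension, HpaI digestion and capillary electrophoresis; bidirectional fitting versus DMSO baseline.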

[6] = biological target: Aryl hydrocarbon receptor (Homo sapiens) (UniProt P35869); assay: ATG_Ahr_CIS: Attagene CIS-FACTORIAL HepG2 Assay for human Aryl Hydrocarbon Receptor (Ahr) (AID 2282930); settings: HepG2 AhR cis-factorial reporter transcription; actives raise or lower the signal
How it was run: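 HepG2 cells transiently transfected with cis-element-driven multiplexed reporter transcription units; endogenous transcription factor activity measured as reporter mRNA 24 h after dosing. RT-PCR, 6-FAM labelling, HpaI digestion, capillary electrophoresis; bidirectional fitting versus DMSO baseline.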

[7] = ATG_AP_1_CIS: Attagene CIS-FACTORIAL HepG2 Assay for human Activator Protein 1 (AP-1) (AID 2282931); settings: HepG2 Attagene cis-factorial AP-1 reporter mRNA; actives raise or lower the signal
How it was run: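 HepG2 cells transiently transfected with cis-element-driven multiplex reporter units; 24 h compound exposure. Reporter mRNA quantified by RT-PCR, FAM-labelled fragments resolved by capillary electrophoresis; bidirectional fit versus DMSO baseline.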

[8] = ATG_AP_2_CIS: Attagene CIS-FACTORIAL HepG2 Assay for human Activator Protein 2 (AP-2) (AID 2282932); settings: HepG2 AP-2 cis-reporter, Attagene transcription factor profiling; actives raise or lower the signal
How it was run: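 HepG2 cells were transiently transfected with multiple cis-promoter reporter transcription units and dosed for 24 h. Reporter mRNA was measured by RT-PCR with capillary electrophoresis fluorescence; bidirectional fits relative to DMSO baseline.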

[9] = ATG_BRE_CIS: Attagene CIS-FACTORIAL HepG2 Assay for human Bone Morphogenetic Protein (BMP) Response Element (BRE) (AID 2282933); settings: HepG2 BMP response element reporter, Attagene transcription factor profiling; actives raise or lower the signal
How it was run: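 After a 24 h chemical treatment, transiently transfected HepG2 cells were lysed for RNA; reporter transcripts were quantified by fluorescent RT-PCR and capillary electrophoresis, normalised to DMSO.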

[10] = biological target: Retinoic acid receptor alpha (Homo sapiens) (UniProt P10276); assay: ATG_DR5_RAR_CIS: Attagene CIS-FACTORIAL HepG2 Assay for human Retinoic Acid Receptor Alpha (RARE), DR5 submotif (AID 2282934); settings: HepG2 Attagene cis-factorial RARE DR5 reporter, mRNA; actives raise or lower the signal
How it was run: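 HepG2 cells transiently transfected with multiplexed reporter units under cis (DR5 RARE) promoters, so endogenous transcription factor activity is measured. After 24 h compound exposure, reporter mRNA is quantified by RT-PCR with fluorescent labelling and capillary electrophoresis; bidirectional fitting versus DMSO.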

[11] = biological target: Transcription factor E2F1 (Homo sapiens) (UniProt Q01094); assay: ATG_E2F_CIS: Attagene CIS-FACTORIAL HepG2 Assay for human E2F Transcription Factor 1 (AID 2282935); settings: HepG2 Attagene cis-reporter, E2F reporter RNA transcripts; actives raise or lower the signal
How it was run: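 HepG2 cells transiently transfected with multiplexed cis-element reporter units, dosed for 24 h. Reporter mRNA measured by RT-PCR, 6-FAM primer-extension labeling, HpaI digestion and capillary electrophoresis; bidirectional fit versus DMSO baseline.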

[12] = ATG_E_Box_CIS: Attagene CIS-FACTORIAL HepG2 Assay for human Enhancer Box (E-box) (AID 2282936); settings: HepG2 E-box cis-reporter transcription, actives raise or lower the signal
How it was run: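 HepG2 cells transiently transfected with multiplexed cis-element reporter units sensing endogenous transcription factor activity; 24 h compound exposure. Reporter mRNA measured by RT-PCR, 6-FAM primer extension, HpaI digestion and capillary electrophoresis; bidirectional fit versus DMSO.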

[13] = ATG_M_61_CIS: Attagene CIS-FACTORIAL HepG2 Assay for M61 Transcription Factor (Internal Marker) (AID 2282937); settings: HepG2 Attagene CIS-FACTORIAL M61 internal marker reporter; actives raise or lower the signal
How it was run: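 HepG2 cells transiently transfected with cis-element-driven multiple reporter transcription units, dosed for 24 h. Reporter mRNA measured by RT-PCR, 6-FAM primer-extension labelling, HpaI digestion and capillary electrophoresis; bidirectional fit versus DMSO baseline.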

[14] = ATG_EGR_CIS: Attagene CIS-FACTORIAL HepG2 Assay for human Early Growth Response 1 (EGR1) (AID 2282938); settings: HepG2 Attagene CIS-FACTORIAL EGR reporter mRNA; actives raise or lower the signal
How it was run: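 HepG2 cells transiently transfected with cis-promoter-driven multiplexed reporter transcription units; reporter mRNA measured 24 h after compound dosing by RT-PCR, 6-FAM primer extension, HpaI digestion and capillary electrophoresis. Bidirectional fit versus DMSO baseline.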

[15] = ATG_M_19_CIS: Attagene CIS-FACTORIAL HepG2 Assay for M19 Transcription Factor (Internal Marker) (AID 2282939); settings: HepG2 Attagene CIS-FACTORIAL M19 internal marker reporter; actives raise or lower the signal
How it was run: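 In this multiplexed cell assay, transiently transfected HepG2 reporter units report endogenous transcription-factor activity; after 24 hours of treatment, labelled reporter cDNA fragments are quantified by capillary electrophoresis and fitted bidirectionally against DMSO.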

[16] = ATG_ERE_CIS: Attagene CIS-FACTORIAL HepG2 Assay for Estrogen Response Element (ERE) (AID 2282940); settings: HepG2 ERE cis-reporter, Attagene RNA transcript; actives raise or lower the signal
How it was run: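 Measuring endogenous transcription factor output, the assay doses transfected HepG2 cells for 24 hours and quantifies reporter transcripts by fluorescent RT-PCR and capillary electrophoresis, with DMSO as baseline.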

[17] = ATG_Ets_CIS: Attagene CIS-FACTORIAL HepG2 Assay for human Erythroblast Transformation Specific (ETS) (AID 2282941); settings: HepG2 ETS cis-reporter transcription, actives raise or lower the signal
How it was run: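 Human HepG2 hepatoma cells were transiently transfected with promoter-driven reporter constructs and treated for 24 hours. Reporter transcripts were quantified by RT-PCR with fluorescent primer extension; bidirectional curve fitting used DMSO as reference.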

[18] = biological target: Hepatocyte nuclear factor 3-beta (Homo sapiens) (UniProt Q9Y261); assay: ATG_FoxA2_CIS: Attagene CIS-FACTORIAL HepG2 Assay for human Forkhead box A2 (FOXA2) (AID 2282942); settings: HepG2 cis-reporter transcription factor activity, 24 h; actives raise or lower the signal
How it was run: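 HepG2 cells transiently transfected with multiple cis-regulated reporter transcription units, dosed for 24 h. Reporter mRNA measured by RT-PCR, 6-FAM labelling, HpaI digestion and capillary electrophoresis; bidirectional fitting against DMSO baseline.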

[19] = ATG_FoxO_CIS: Attagene CIS-FACTORIAL HepG2 Assay for human Forkhead box O (FoxO) (AID 2282943); settings: HepG2 Attagene cis-reporter, FoxO element, mRNA; actives raise or lower the signal
How it was run: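 HepG2 cells transiently transfected with cis-promoter-driven multiple reporter transcription units; 24 h after chemical dosing, reporter mRNA quantified by RT-PCR, fluorescent primer extension, HpaI digestion and capillary electrophoresis. Bidirectional fitting versus DMSO baseline.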

[20] = ATG_GATA_CIS: Attagene CIS-FACTORIAL HepG2 Assay for human GATA Binding Protein (AID 2282944); settings: HepG2 GATA cis-element reporter, Attagene multiplex mRNA; actives raise or lower the signal
How it was run: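 Measures endogenous transcription factor-driven reporter mRNA in HepG2 cells transiently carrying cis-regulated constructs. 24 h dosing; RNA via oligo(dT) reverse transcription, PCR, HpaI digestion, capillary electrophoresis; fitted relative to DMSO.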

Measured: AC50

Sequence of Retinoic acid receptor alpha (Homo sapiens) (P10276 whole entry, looked up): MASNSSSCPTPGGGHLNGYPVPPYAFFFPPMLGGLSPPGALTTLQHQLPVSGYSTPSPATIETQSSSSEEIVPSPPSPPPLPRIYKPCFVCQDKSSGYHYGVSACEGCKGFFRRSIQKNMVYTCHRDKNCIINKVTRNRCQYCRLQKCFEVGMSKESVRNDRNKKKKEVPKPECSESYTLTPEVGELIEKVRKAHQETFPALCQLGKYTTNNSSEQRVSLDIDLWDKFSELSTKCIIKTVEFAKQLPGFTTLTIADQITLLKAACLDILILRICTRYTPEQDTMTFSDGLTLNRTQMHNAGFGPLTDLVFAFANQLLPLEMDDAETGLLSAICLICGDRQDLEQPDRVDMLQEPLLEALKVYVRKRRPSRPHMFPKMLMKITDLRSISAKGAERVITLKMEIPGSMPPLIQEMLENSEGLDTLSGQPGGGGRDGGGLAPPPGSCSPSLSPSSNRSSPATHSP
Sequence of Hepatocyte nuclear factor 3-beta (Homo sapiens) (Q9Y261 whole entry, looked up): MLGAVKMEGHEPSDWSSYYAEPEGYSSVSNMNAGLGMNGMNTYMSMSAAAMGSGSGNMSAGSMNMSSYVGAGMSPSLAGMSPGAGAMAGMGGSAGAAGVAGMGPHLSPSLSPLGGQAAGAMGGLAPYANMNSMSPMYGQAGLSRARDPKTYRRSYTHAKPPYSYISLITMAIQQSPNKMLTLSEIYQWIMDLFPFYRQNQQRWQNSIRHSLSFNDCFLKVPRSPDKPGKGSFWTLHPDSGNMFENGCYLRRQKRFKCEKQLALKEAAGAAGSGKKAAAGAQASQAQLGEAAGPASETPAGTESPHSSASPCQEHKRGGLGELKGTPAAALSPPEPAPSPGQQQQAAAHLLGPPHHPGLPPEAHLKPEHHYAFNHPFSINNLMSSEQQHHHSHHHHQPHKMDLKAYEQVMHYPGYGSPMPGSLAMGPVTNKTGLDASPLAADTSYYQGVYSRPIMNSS
Sequence of Transcription factor E2F1 (Homo sapiens) (Q01094 whole entry, looked up): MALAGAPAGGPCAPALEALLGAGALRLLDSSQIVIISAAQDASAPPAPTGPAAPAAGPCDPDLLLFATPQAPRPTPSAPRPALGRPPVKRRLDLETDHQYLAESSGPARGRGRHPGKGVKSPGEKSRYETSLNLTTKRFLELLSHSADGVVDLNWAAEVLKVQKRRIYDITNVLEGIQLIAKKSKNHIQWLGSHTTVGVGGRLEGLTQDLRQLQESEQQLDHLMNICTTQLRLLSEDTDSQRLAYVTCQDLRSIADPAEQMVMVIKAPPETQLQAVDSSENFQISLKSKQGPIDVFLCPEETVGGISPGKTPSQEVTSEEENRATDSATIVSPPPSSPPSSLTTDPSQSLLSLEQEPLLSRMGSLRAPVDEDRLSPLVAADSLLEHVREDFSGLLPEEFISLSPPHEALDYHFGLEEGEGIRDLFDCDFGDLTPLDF
Sequence of Aryl hydrocarbon receptor (Homo sapiens) (P35869 whole entry, looked up): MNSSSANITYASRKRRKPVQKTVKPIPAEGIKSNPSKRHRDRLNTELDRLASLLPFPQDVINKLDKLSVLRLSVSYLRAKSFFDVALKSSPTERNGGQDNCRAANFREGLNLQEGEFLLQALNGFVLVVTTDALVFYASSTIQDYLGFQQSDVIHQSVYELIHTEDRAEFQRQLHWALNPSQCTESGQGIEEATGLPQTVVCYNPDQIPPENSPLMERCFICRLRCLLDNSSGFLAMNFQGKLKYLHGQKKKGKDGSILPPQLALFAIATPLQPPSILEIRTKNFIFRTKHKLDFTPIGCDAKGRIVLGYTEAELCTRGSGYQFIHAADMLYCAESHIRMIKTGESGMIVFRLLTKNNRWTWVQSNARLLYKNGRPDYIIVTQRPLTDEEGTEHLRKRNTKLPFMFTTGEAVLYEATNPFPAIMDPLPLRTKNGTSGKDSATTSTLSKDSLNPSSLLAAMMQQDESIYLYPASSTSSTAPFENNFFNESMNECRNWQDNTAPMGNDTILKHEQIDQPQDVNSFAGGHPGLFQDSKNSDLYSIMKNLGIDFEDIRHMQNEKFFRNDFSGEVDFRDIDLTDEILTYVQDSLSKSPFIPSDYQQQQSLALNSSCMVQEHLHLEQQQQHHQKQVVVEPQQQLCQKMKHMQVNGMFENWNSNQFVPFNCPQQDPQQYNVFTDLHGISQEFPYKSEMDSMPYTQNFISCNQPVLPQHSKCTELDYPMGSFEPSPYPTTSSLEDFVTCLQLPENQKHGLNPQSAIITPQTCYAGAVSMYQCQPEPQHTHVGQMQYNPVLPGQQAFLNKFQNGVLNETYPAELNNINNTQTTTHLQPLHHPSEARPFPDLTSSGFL
Sequence of CCAAT/enhancer-binding protein beta (Homo sapiens) (P17676 whole entry, looked up): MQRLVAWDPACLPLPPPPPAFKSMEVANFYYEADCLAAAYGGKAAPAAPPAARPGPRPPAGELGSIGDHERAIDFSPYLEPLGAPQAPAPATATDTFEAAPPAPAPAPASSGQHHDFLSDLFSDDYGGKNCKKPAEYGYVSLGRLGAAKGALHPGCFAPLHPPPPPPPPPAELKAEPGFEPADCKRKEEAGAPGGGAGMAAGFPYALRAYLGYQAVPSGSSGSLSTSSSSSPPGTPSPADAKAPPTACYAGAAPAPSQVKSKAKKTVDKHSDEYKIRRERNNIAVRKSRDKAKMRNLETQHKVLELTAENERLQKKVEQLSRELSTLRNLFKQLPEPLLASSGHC

O=S(=O)(O)CCC(F)(F)C(F)(F)C(F)(F)C(F)(F)F
inactive: all assays above

NC(=O)C(F)(F)C(F)(F)C(F)(F)C(F)(F)C(F)(F)C(F)(F)C(F)(F)F
active: [16] 16 µM
inactive: all other assays above

O=C(O)C(F)(F)C(F)(F)C(F)(F)OC(F)(C(F)(F)F)C(F)(F)F
active: [5] 238 µM
not listed: [9] | [18]
inactive: all other assays above

CC(C)CC=C(C=O)c1ccccc1
active: [1] 24.1 µM | [5] 84.9 µM | [7] 100 µM | [16] 35.2 µM
not listed: [9] | [14]
inactive: all other assays above

FC(F)(F)C(F)(F)C(F)(F)CC1CO1 (stereo unspecified)
not listed: [8]
inactive: all other assays above

Oc1ccc2c(c1)CCC2
active: [16] 55.2 µM
not listed: [10] | [14]
inactive: all other assays above

CCCCCCCCCCCCCCCCC
active: [1] 10.5 µM | [16] 25.6 µM
not listed: [8] | [18]
inactive: all other assays above

Source: PubChem BioAssay (EPA / NIEHS)
